Assay results from PMC8384837, “Expanding the binding specificity for RNA recognition by a PUF domain”.

Key:
Assay in all cases: yeast three-hybrid, YBZ-1, SC-Leu-His + 0.5 mM 3-AT, 4 days
Settings in all cases: tags: N-Gal4 AD-HA kept; label: inside an RPR1-promoter hybrid RNA with tandem MS2 sites; ssRNA
[1] = molecular target: PUM1 PUF domain R4-VYG (Homo sapiens, UniProt Q14671 828-1176, N971V;H972Y;Q975G)
Procedure, shortened: (§1)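 Each repeat of the Pumilio-1 PUF domain was randomized at its three base-contacting residues, and these libraries were co-expressed from a centromeric plasmid with matching RNA elements in strain YBZ-1. After four days on SC-Leu (input) or SC-Leu-His + 0.5 mM 3-AT (selection), the repeat regions were PCR-amplified and Illumina-sequenced. The interaction score compares variant frequency between input and selection as a log change, computed in log2 with a pseudocount of 1 for absent variants.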

[2] = molecular target: PUM1 PUF domain R5-GRA (Homo sapiens, UniProt Q14671 828-1176, C1007G;Q1011A)
PUM1 PUF domain R5-GRA, sequence (Q14671 828-1176 C1007G/Q1011A): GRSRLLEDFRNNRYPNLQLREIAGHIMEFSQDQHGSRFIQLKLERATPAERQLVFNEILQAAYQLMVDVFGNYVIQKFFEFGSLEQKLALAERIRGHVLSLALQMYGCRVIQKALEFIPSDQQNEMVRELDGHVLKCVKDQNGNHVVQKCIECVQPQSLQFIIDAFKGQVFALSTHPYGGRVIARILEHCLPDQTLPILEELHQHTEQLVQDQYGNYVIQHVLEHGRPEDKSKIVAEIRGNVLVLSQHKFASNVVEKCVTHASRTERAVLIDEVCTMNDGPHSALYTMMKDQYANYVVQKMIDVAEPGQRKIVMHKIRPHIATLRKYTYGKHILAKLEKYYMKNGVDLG
Procedure, shortened: as §1

[3] = molecular target: PUM1 PUF domain R5-DWA (Homo sapiens, UniProt Q14671 828-1176, C1007D;R1008W;Q1011A)
Procedure, shortened: as §1

[4] = molecular target: PUM1 PUF domain R5-GHA (Homo sapiens, UniProt Q14671 828-1176, C1007G;R1008H;Q1011A)
Procedure, shortened: as §1

[5] = molecular target: PUM1 PUF domain R5-RDK (Homo sapiens, UniProt Q14671 828-1176, C1007R;R1008D;Q1011K)
Procedure, shortened: as §1

[6] = molecular target: PUM1 PUF domain R5-GRF (Homo sapiens, UniProt Q14671 828-1176, C1007G;Q1011F)
PUM1 PUF domain R5-GRF, sequence (Q14671 828-1176 C1007G/Q1011F): as the sequence (Q14671 828-1176 C1007G/Q1011A) above, with A184F counted along it
Procedure, shortened: as §1

[7] = molecular target: PUM1 PUF domain R5-TRH (Homo sapiens, UniProt Q14671 828-1176, C1007T;Q1011H)
PUM1 PUF domain R5-TRH, sequence (Q14671 828-1176 C1007T/Q1011H): as the sequence (Q14671 828-1176 C1007G/Q1011A) above, with G180T, A184H counted along it
Procedure, shortened: as §1

[8] = molecular target: PUM1 PUF domain R5-DFD (Homo sapiens, UniProt Q14671 828-1176, C1007D;R1008F;Q1011D)
PUM1 PUF domain R5-DFD, sequence (Q14671 828-1176 C1007D/R1008F/Q1011D): as the sequence (Q14671 828-1176 C1007G/Q1011A) above, with G180D, R181F, A184D counted along it
Procedure, shortened: as §1

[9] = molecular target: PUM1 PUF domain R5-GHG (Homo sapiens, UniProt Q14671 828-1176, C1007G;R1008H;Q1011G)
PUM1 PUF domain R5-GHG, sequence (Q14671 828-1176 C1007G/R1008H/Q1011G): as the sequence (Q14671 828-1176 C1007G/Q1011A) above, with R181H, A184G counted along it
Procedure, shortened: as §1

[10] = molecular target: PUM1 PUF domain R7-RPE (Homo sapiens, UniProt Q14671 828-1176, S1079R;N1080P)
PUM1 PUF domain R7-RPE, sequence (Q14671 828-1176 S1079R/N1080P): as the sequence (Q14671 828-1176 C1007G/Q1011A) above, with G180C, A184Q, S252R, N253P counted along it
Procedure, shortened: as §1

[11] = molecular target: PUM1 PUF domain R7-VTR (Homo sapiens, UniProt Q14671 828-1176, S1079V;N1080T;E1083R)
PUM1 PUF domain R7-VTR, sequence (Q14671 828-1176 S1079V/N1080T/E1083R): as the sequence (Q14671 828-1176 C1007G/Q1011A) above, with G180C, A184Q, S252V, N253T, E256R counted along it
Procedure, shortened: as §1

[12] = molecular target: PUM1 PUF domain R7-RVT (Homo sapiens, UniProt Q14671 828-1176, S1079R;N1080V;E1083T)
PUM1 PUF domain R7-RVT, sequence (Q14671 828-1176 S1079R/N1080V/E1083T): as the sequence (Q14671 828-1176 C1007G/Q1011A) above, with G180C, A184Q, S252R, N253V, E256T counted along it
Procedure, shortened: as §1

[13] = molecular target: PUM1 PUF domain R1-CGE (Homo sapiens, UniProt Q14671 828-1176, S863C;R864G;Q867E)
PUM1 PUF domain R1-CGE, sequence (Q14671 828-1176 S863C/R864G/Q867E): as the sequence (Q14671 828-1176 C1007G/Q1011A) above, with S36C, R37G, Q40E, G180C, A184Q counted along it
Procedure, shortened: as §1

[14] = molecular target: PUM1 PUF domain R3-APK (Homo sapiens, UniProt Q14671 828-1176, C935A;R936P;Q939K)
PUM1 PUF domain R3-APK, sequence (Q14671 828-1176 C935A/R936P/Q939K): as the sequence (Q14671 828-1176 C1007G/Q1011A) above, with C108A, R109P, Q112K, G180C, A184Q counted along it
Procedure, shortened: as §1

[15] = molecular target: PUM1 PUF domain R8-KFN (Homo sapiens, UniProt Q14671 828-1176, N1122K;Y1123F;Q1126N)
PUM1 PUF domain R8-KFN, sequence (Q14671 828-1176 N1122K/Y1123F/Q1126N): as the sequence (Q14671 828-1176 C1007G/Q1011A) above, with G180C, A184Q, N295K, Y296F, Q299N counted along it
Procedure, shortened: as §1

[16] = molecular target: PUM1 PUF domain R5-EFD (Homo sapiens, UniProt Q14671 828-1176, C1007E;R1008F;Q1011D)
Procedure, shortened: as §1

[17] = molecular target: PUM1 PUF domain R5-CHQ (Homo sapiens, UniProt Q14671 828-1176, R1008H)
Procedure, shortened: as §1

[18] = molecular target: PUM1 PUF domain R8-RFF (Homo sapiens, UniProt Q14671 828-1176, N1122R;Y1123F;Q1126F)
PUM1 PUF domain R8-RFF, sequence (Q14671 828-1176 N1122R/Y1123F/Q1126F): as the sequence (Q14671 828-1176 C1007G/Q1011A) above, with G180C, A184Q, N295R, Y296F, Q299F counted along it
Procedure, shortened: as §1

[19] = molecular target: PUM1 PUF domain R8-KKG (Homo sapiens, UniProt Q14671 828-1176, N1122K;Y1123K;Q1126G)
PUM1 PUF domain R8-KKG, sequence (Q14671 828-1176 N1122K/Y1123K/Q1126G): as the sequence (Q14671 828-1176 C1007G/Q1011A) above, with G180C, A184Q, N295K, Y296K, Q299G counted along it
Procedure, shortened: as §1

[20] = molecular target: PUM1 PUF domain R8-KKT (Homo sapiens, UniProt Q14671 828-1176, N1122K;Y1123K;Q1126T)
Procedure, shortened: as §1

GGCUAGAACUAGUGGAUCCCCCGGCGCCCGGCGGCUCGAGCCCGGGUAAGUGUAGAUAGUCUGCAUGCCGCCGGGCGCCAUGCCUGCAGGUCGACUCUAGAAAACAUG
binding signal [1]: 5.26 log2 enrichment (interaction score)

GGCUAGAACUAGUGGAUCCCCCGGCGCCCGGCGGCUCGAGCCCGGGUAAGUGUGAAUAGUCUGCAUGCCGCCGGGCGCCAUGCCUGCAGGUCGACUCUAGAAAACAUG
binding signal [2]: 1.36 log2 enrichment (interaction score)
binding signal [3]: 4.75 log2 enrichment (interaction score)
binding signal [4]: 3.2 log2 enrichment (interaction score)
binding signal [5]: 4.56 log2 enrichment (interaction score)

GGCUAGAACUAGUGGAUCCCCCGGCGCCCGGCGGCUCGAGCCCGGGUAAGUGUUAAUAGUCUGCAUGCCGCCGGGCGCCAUGCCUGCAGGUCGACUCUAGAAAACAUG
binding signal [6]: 3.3 log2 enrichment (interaction score)
binding signal [7]: 4.41 log2 enrichment (interaction score)
binding signal [2]: 2.93 log2 enrichment (interaction score)
binding signal [3]: 5.07 log2 enrichment (interaction score)
binding signal [4]: 2.33 log2 enrichment (interaction score)

GGCUAGAACUAGUGGAUCCCCCGGCGCCCGGCGGCUCGAGCCCGGGUAAGUGUCAAUAGUCUGCAUGCCGCCGGGCGCCAUGCCUGCAGGUCGACUCUAGAAAACAUG
binding signal [8]: 2.82 log2 enrichment (interaction score)
binding signal [9]: 2.77 log2 enrichment (interaction score)
binding signal [3]: 2.25 log2 enrichment (interaction score)

GGCUAGAACUAGUGGAUCCCCCGGCGCCCGGCGGCUCGAGCCCGGGUAAGUUUAAAUAGUCUGCAUGCCGCCGGGCGCCAUGCCUGCAGGUCGACUCUAGAAAACAUG
binding signal [10]: 3.87 log2 enrichment (interaction score)
binding signal [11]: 3.74 log2 enrichment (interaction score)
binding signal [12]: 2.57 log2 enrichment (interaction score)

GGCUAGAACUAGUGGAUCCCCCGGCGCCCGGCGGCUCGAGCCCGGGUAAGUGUAAAUGGUCUGCAUGCCGCCGGGCGCCAUGCCUGCAGGUCGACUCUAGAAAACAUG
binding signal [13]: 3.82 log2 enrichment (interaction score)

GGCUAGAACUAGUGGAUCCCCCGGCGCCCGGCGGCUCGAGCCCGGGUAAGUGUAAUUAGUCUGCAUGCCGCCGGGCGCCAUGCCUGCAGGUCGACUCUAGAAAACAUG
binding signal [14]: 4.11 log2 enrichment (interaction score)

GGCUAGAACUAGUGGAUCCCCCGGCGCCCGGCGGCUCGAGCCCGGGUAAGUGUAAAUAGUCUGCAUGCCGCCGGGCGCCAUGCCUGCAGGUCGACUCUAGAAAACAUG
binding signal [6]: 1.75 log2 enrichment (interaction score)
binding signal [8]: 3.03 log2 enrichment (interaction score)
binding signal [15]: 2.9 log2 enrichment (interaction score)
binding signal [7]: 5.68 log2 enrichment (interaction score)
binding signal [9]: 3.84 log2 enrichment (interaction score)
binding signal [2]: 2.95 log2 enrichment (interaction score)
binding signal [16]: 4.36 log2 enrichment (interaction score)
binding signal [3]: 1.76 log2 enrichment (interaction score)
binding signal [4]: 3.68 log2 enrichment (interaction score)
binding signal [17]: 2.46 log2 enrichment (interaction score)

GGCUAGAACUAGUGGAUCCCCCGGCGCCCGGCGGCUCGAGCCCGGGUAAGCGUAAAUAGUCUGCAUGCCGCCGGGCGCCAUGCCUGCAGGUCGACUCUAGAAAACAUG
binding signal [15]: 2.26 log2 enrichment (interaction score)
binding signal [18]: 5.12 log2 enrichment (interaction score)
binding signal [19]: 2.43 log2 enrichment (interaction score)
binding signal [20]: 3.48 log2 enrichment (interaction score)
